# Experimental data published in PubChem BioAssay AID2685 (National Center for Advancing Translational Sciences (NCATS), 2010).
# The campaign covered roughly 320,000 compounds. About 2,100 (0.66%) were called active. Not shown: some 53% with an inconclusive outcome. Calls follow the shape of the dose curve; as a rule, active = well fitted inhibition curve with a large enough effect in the signal ratio, with a control signal flat (not every such curve was filed as active); inconclusive = small, poorly fitted or top-dose-only effect, or effect the other way, or a change in a side signal; inactive = flat fitted curve, though single readings scatter; the % refers to the signal ratio. Only a selection was taken, and actives are over-represented in it overall.
# Assay: qHTS Assay for Lipid Storage Modulators in Drosophila S3 Cells;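 as to cell number change: cells counted by Cell Tracker Red CMTPX staining in the red channel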; as to lipid storage change, negative = inhibition: % is scaled to controls: 0 for no effect and ±100 for the full control effect
# Conditions: BODIPY lipid droplet fluorescence, 18-24 h, cells fed with added oleic acid; cell number change: measured here: cell count max response; series mostly up to 46.1 µM; lipid storage change, negative = inhibition: at the top concentration
# Method in brief: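 Laser-scanning cytometry quantifies lipid droplet accumulation (500–530 nm total intensity; droplet/cell object ratio) in oleic acid-fed (400 uM added) Drosophila S3 cells treated with a concentration series. 20 uM Triacsin C defined 100% inhibition.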
# Potency is read from the fitted curve at half-maximal effect.
SMILES,"lipid storage change, negative = inhibition",cell number change,Potency,outcome
Cn1c(N)c(C(=O)COC(=O)CNS(=O)(=O)c2cccc(Cl)c2)c(=O)n(C)c1=O,-4.82% (inactive),-1.55%,–,–
Cc1cccc(N2CCN(C(=O)c3ccc(CNc4c(N5CCC(C)CC5)c(=O)c4=O)cc3)CC2)c1C,-0.571% (inactive),1.91%,–,–
CCOCCCNC(=O)c1cccs1,–,17.5%,6.51 µM (active),–
CCOC(=O)C1(CC2CC2)CCN(C(=O)c2ocnc2C)CC1,-7.18% (inactive),-6.88%,–,–
COc1ccccc1NC(=O)c1c([N+](=O)[O-])c(C(C)(C)C)nn1C,4.27% (inactive),11.1%,–,–
O=C(c1ccccc1)N1CN2CN(C(=O)c3ccccc3)CC([N+](=O)[O-])(C2)C1,9.02% (inactive),6.5%,–,–
CCN1C(=O)[C@H]2[C@@H](c3ccc(C)cc3)N3C(=O)N(c4ccc(C(F)(F)F)cc4)C(=O)[C@@]3(CC(C)C)[C@H]2C1=O,–,11.1%,18.4 µM (active),–
COc1cc(S(=O)(=O)N(Cc2cccnc2)Cc2cccc(OC)c2OC)ccc1-n1cnnn1,-2.65% (inactive),-1.62%,–,–
CCOc1ccccc1/C=N/n1nnnc1N,–,-5.74%,–,inactive
COc1ccc(C(=O)NCc2nnc(SCC(=O)Nc3cccc(C(F)(F)F)c3)o2)cc1OC,-16.5% (inactive),0.944%,–,–
Clc1ccc(OCc2nnc3n2CCCCC3)c(Cl)c1,4.84% (inactive),–,–,–
N=c1oc2ccccc2cc1C(=O)Nc1ccc(F)cc1,1.4% (inactive),0.805%,–,–
CCCN(CC(=O)Nc1ccccc1C)C(=O)c1ccc(-c2ccc([N+](=O)[O-])cc2)o1,–,–,11.6 µM (active),–
CCN(CC)c1ccc(/C=N/n2c(C)cc(C)cc2=O)cc1,18.4% (inactive),0.542%,–,–
CCCC[N+](CC#CCO)(CC#Cc1ccccc1)CCCC,11.3% (inactive),24.4%,–,–
Cc1ccc(NC(=O)CSc2nnc(CNC(=O)c3ccco3)n2C)cc1,18% (inactive),–,–,–
CC(C)=C1SC(N2CCN(c3cccc(Cl)c3)CC2)=NC1=O,-7.9% (inactive),5.96%,–,–
COc1ccc(CCNC(=O)C2CCN(C(=O)c3ccc(OC)c(OC)c3)CC2)cc1,–,–,–,inactive
O=C(CSc1nc(O)cc(=O)n1-c1ccccc1)c1ccc(Br)cc1,26.5% [at 9.22 µM] (inactive),-4.08%,–,–
COc1cc2c(cc1OC)C(COc1ccc(F)cc1)N(C(C)=O)CC2 (configuration not stated),–,-4.23%,–,inactive
Cc1ccc(C(=O)N2CCN=C2SCc2ccc([N+](=O)[O-])cc2)cc1,15.5% (inactive),4.98%,–,–

SMILES,"lipid storage change, negative = inhibition",cell number change,Potency,outcome
CC(C)NC(=O)c1cc(-n2cnnc2)ccc1Cl,–,-14.2%,25.9 µM (active),–
Cn1c(SCC(=O)Nc2ccc(Cl)cc2F)nnc1-c1ccco1,–,9.91%,23.1 µM (active),–
O=C1OCc2cc(-n3cccc3)ccc21,6.05% (inactive),-1.52%,–,–
CSc1nc(-c2ccc(C)cc2)nc(C(Cl)Cl)n1,7.05% (inactive),10.6%,–,–
CC(O)CNC12CC3CC(CC(C3)C1)C2 (configuration not stated),-12.7% (inactive),–,–,–
CCOC(=O)Cc1csc(NC(=S)NC(=O)c2ccc(C)cc2)n1,8.49% (inactive),12.7%,–,–
O=C(CCl)N(C/C=C/c1ccccc1)c1ccc2c(c1)OCCO2,8.7% (inactive),–,–,–
Cc1ccc(-c2csc(NC(=O)c3cccc(S(=O)(=O)N4CCN(C)CC4)c3)n2)cc1,12.3% (inactive),13%,–,–
CCOc1ccc(Cc2c(Cl)nc(N)nc2Cl)cc1,–,–,–,inactive
CCOc1ccc(NC(=O)CN(C)C(=O)c2ccc(COc3ccccc3)o2)cc1OCC,–,24.1%,–,inactive
COc1cc2c(cc1OC)CN(C(=O)Nc1ccccc1Cl)CC2,11.9% (inactive),-24.6%,–,–
CCN(CC)CCCNC(=O)C1CCCN(c2nnc(N3CCCC3=O)s2)C1 (configuration not stated),–,-17%,25.9 µM (active),–
O=C(CCCN1C(=O)c2ccccc2C1=O)Nc1ccc(Br)cn1,-25.9% (inactive),16.2%,–,–
Cc1cccc(Nc2nc(N)c([N+](=O)[O-])c(NCCO)n2)c1,0.152% (inactive),-0.837%,–,–
CCOc1ccc(NS(=O)(=O)c2ccc(C(=O)N3CCCC(C)C3)cc2)cc1 (configuration not stated),18.3% (inactive),20.5%,–,–
CCCCNC(=O)C1CCN(Cc2ccc(OCc3ccccc3)cc2)CC1,-3.1% (inactive),-13%,–,–
COc1ccc(OC)c(NC(=O)C2CCCCC2C(=O)O)c1 (configuration not stated),4.14% (inactive),2.85%,–,–
CCOC(=O)c1cccc(NS(=O)(=O)Cc2ccccc2)c1,-7.72% (inactive),-5.1%,–,–
CCOc1ccc(/C=N/n2c(SC)nnc(C(C)(C)C)c2=O)cc1,3.3% (inactive),-13.9%,–,–
O=[N+]([O-])c1cccc(CN(CCO)Cc2ccccc2)c1,–,-9.58%,13 µM (active),–
Cc1ccc(C(=O)Nc2nc(-c3ccccn3)cs2)s1,–,-8.64%,2.06 µM (active),–

SMILES,"lipid storage change, negative = inhibition",cell number change,Potency,outcome
CC(C)Oc1ccccc1C(=O)NC(CO)C(=O)O (configuration not stated),7.17% (inactive),-13.9%,–,–
O=C(Nc1ccc(CN2CCOCC2)cc1)c1ccc(-c2cccc([N+](=O)[O-])c2)o1,–,-29.5%,8.2 µM (active),–
Cc1c(OCC(=O)NCCCN2CCOCC2)ccc2c3c(c(=O)oc12)CCC3,–,-21.2%,–,inactive
Cn1c2ccccc2c(=O)c2c(=O)n(-c3ccccc3)c(-c3ccc(C(C)(C)C)cc3)nc21,-2.59% (inactive),8.74%,–,–
CCn1c(SCc2nc3sc(C(=O)O)c(C)c3c(=O)[nH]2)nc2ccccc21,–,–,20.6 µM (active),–
COC(=O)CSc1nnc(CNS(=O)(=O)c2ccc(Cl)cc2)n1C,–,-22.7%,20.6 µM (active),–
CCc1ccc(CN(C(=O)c2oc3ccccc3c2C)C2CCS(=O)(=O)C2)cc1 (configuration not stated),-21.5% (inactive),23.1%,–,–
O=C(CCC(=O)N(CC(=O)NC1CCCCC1)Cc1cccs1)Nc1nccs1,13.5% (inactive),-2.3%,–,–
Cc1ccc(CSCC(=O)N(C)CC(=O)Nc2ccc(C)cc2)cc1,0.736% (inactive),15.6%,–,–
CN1CCN(CC(=O)Nc2nc(-c3c[nH]c4ccccc34)cs2)CC1,17.6% (inactive),-11.4%,–,–
O=C(NCc1ccccc1Cl)c1cnccc1C(F)(F)F,-7.42% (inactive),0.794%,–,–
COc1cc(NC(=O)CC2NCCNC2=O)cc(OC)c1 (configuration not stated),-4.51% (inactive),2.74%,–,–
CC(C)OCCCNC(=O)C(NC(=O)c1ccc(Cl)cc1)C(C)C (configuration not stated),-2.96% (inactive),4.94%,–,–
O=C(CN1C(=O)C2C3CCC(C3)C2C1=O)OCC(=O)c1cccc([N+](=O)[O-])c1 (configuration not stated),4.51% (inactive),2.72%,–,–
Cc1ccc(/C=C/S(=O)(=O)NCCC(=O)NCc2ccc(F)cc2)cc1,–,-6.87%,13 µM (active),–
COC(=O)c1ccc(-n2c(C)ccc2-c2ccccc2)cc1,–,–,–,inactive
O=C(Cc1ccc([N+](=O)[O-])cc1)N1CCN(c2ccc([N+](=O)[O-])cc2)CC1,-12.1% (inactive),2.07%,–,–
CCN(CC)C(=O)c1[nH]cnc1C(=O)N[C@@H](CC(C)C)C(=O)OCc1ccccc1,-21.5% (inactive),-10.8%,–,–
CCN(CC(=O)Nc1ccccc1OC)C(=O)C1CCCC1,–,-11%,–,inactive
CS(=O)(=O)c1ncc(Cl)c(C(=O)Nc2ccc(OC(F)F)cc2)n1,–,-13.9%,18.4 µM (active),–
Cc1nnc(SCc2ccon2)n1-c1ccccc1,-0.985% (inactive),-2.33%,–,–
